Reference: PubChem BioAssay
A number with no mark means an inactive call. Activity calls are given as the source filed them.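 How the source made its calls: active means at least 20% inhibition of 6-phosphogluconate dehydrogenase activity; inactive means the rest.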

target: 6-phosphogluconate dehydrogenase, decarboxylating (Homo sapiens) (UniProt P52209); test: 6PGD enzyme inhibitors, primary screen, biochemical, human, recombinant enzyme, NADPH absorbance (AID 1159550); conditions: recombinant 6PGD, NADPH absorbance 341 nm; at 10 µM; stronger effect = higher value
Sequence (P52209 whole entry, looked up): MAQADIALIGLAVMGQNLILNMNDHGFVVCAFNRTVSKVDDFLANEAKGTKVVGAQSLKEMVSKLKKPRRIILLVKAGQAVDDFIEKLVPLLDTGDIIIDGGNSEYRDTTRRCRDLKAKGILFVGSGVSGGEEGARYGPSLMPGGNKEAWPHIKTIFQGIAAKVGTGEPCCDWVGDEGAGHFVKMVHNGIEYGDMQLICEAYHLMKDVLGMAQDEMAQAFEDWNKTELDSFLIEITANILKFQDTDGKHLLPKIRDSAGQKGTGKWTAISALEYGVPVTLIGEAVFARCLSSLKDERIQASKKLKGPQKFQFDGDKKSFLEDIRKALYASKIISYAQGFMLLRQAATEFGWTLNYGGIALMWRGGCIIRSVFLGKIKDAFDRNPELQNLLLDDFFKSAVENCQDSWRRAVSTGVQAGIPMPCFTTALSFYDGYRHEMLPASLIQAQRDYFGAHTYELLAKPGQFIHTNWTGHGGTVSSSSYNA

| Compound | inhibition |
| --- | --- |
| NC1(C(=O)O)CCC1 | 2.05% |
| O=C(O)[C@H]1CCCNC1 | 2.88% |
| CC1=CC(=O)C2C(C)(C)CCCC2(C)C1(O)CCc1ccoc1 (centres undefined) | -22.2% |
| CC(C)(OC(=O)c1ccccc1)[C@@H]1Cc2cc3ccc(=O)oc3cc2O1 | 20% (active) |
| O=C(Oc1cc([C@H]2Oc3cc(O)cc(O)c3C[C@H]2O)cc2c([C@H]3Oc4cc(O)cc(O)c4C[C@H]3O)cc(O)c(OC(=O)c3cc(O)c(O)c(O)c3)c2c1=O)c1cc(O)c(O)c(O)c1 | -0.352% |
| C=CCCCCCCCCCCC/C=C/C(O)COC(C)=O (centres undefined) | -11.7% |
| COc1ccc(-c2cc(=O)c3ccc(OC)cc3o2)cc1 | -4.22% |
| O=C(O)Cc1cc(I)c(Oc2cc(I)c(O)c(I)c2)c(I)c1 | -3.72% |
| CC(C)CCC[C@@H](C)[C@H]1CC[C@H]2[C@@H]3CC[C@@H]4C[C@H](O)CC[C@]4(C)[C@H]3CC[C@]12C | -3.72% |
| CC(C)C[C@H](NC(=O)OCC1c2ccccc2-c2ccccc21)C(=O)O | 2.94% |
| COC(=O)C(O)[C@H]1C(C)(C)[C@@H](OC(C)=O)[C@@H]2CC3=C4CC(=O)O[C@@H](c5ccoc5)[C@]4(C)CCC3[C@@]1(C)C2=O (some centres undefined) | 12.8% |
| COc1cc2c(cc1-c1coc3c4c(c(OC)cc3c1=O)OC(C)(C)C=C4)OCO2 | 8.44% |
| COc1cc2c(cc1OC)[C@H]1Cc3ccc(OC)c(OC)c3CN1CC2 | 6.86% |
| OC[C@H]1O[C@@H](O[C@H]2[C@H](O)[C@@H](O)[C@H](O)O[C@@H]2CO)[C@H](O)[C@@H](O)[C@@H]1O | -3.99% |
